An excerpt weighted towards active compounds, which were near 27% of everything screened.
CYP2C19 inh: blocks human cytochrome P450 2C19 | P33261 | CYP2C19 Supersomes, luciferin-H EGE luminescence, 30 min | inhibition, % at 5 µM | 21% of 96,000 active | AID 778;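 active = CYP2C19 inhibition above a set limit at 5 µM in the primary screen, cut at about 50% in these data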;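 also: plate controls were negative control wells for no effect and 2.5 mM tranylcypromine positive control for full effect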
Target sequence (P33261 whole entry, looked up): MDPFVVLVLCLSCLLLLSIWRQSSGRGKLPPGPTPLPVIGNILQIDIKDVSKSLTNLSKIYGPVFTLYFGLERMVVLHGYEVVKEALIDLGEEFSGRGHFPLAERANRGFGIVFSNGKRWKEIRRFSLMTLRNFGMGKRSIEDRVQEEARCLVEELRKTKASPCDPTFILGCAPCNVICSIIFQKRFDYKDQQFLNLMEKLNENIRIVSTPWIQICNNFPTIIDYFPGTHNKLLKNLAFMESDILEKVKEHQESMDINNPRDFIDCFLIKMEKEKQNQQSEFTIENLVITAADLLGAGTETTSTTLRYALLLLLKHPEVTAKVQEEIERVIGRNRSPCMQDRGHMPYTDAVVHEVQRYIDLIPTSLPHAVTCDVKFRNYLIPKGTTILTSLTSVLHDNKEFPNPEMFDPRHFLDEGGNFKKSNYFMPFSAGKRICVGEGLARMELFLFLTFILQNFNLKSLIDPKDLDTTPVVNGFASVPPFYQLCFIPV
CYP2C9 inh: human CYP2C9 inhibition | inhibition, % at 5 µM | P11712 | AID 777 | CYP2C9 Supersomes, luciferin-H conversion, luminescence | 20% of 96,000 active;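 active = blocking of liver enzyme CYP2C9 beyond about 50% at 5 µM, limit read from the data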
sEH activator: soluble epoxide hydrolase (human) activation | AID 717 | P34913 | 0.04% of 91,000 active | activation, % at 2 µM | purified human sEH enzymatic activity, activator screen; in the data active = activation above about 37%
CYP2C19 act: cytochrome P450 2C19 (human) activation; P33261; recombinant CYP2C19, luciferin-H EGE luminescence; hits give high values; 0 = fully inhibited enzyme, 1 = untreated enzyme; activation factor at 5 µM; 96,000 tested, under 10 active; AID 1025;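 active = activation factor of at least 2 at 5 µM in the primary screen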;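 also: 0 = wells with 2.5 mM tranylcypromine and 1 = vehicle-only wells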
sEH inh: blocks human soluble epoxide hydrolase activity | AID 707 | P34913 | recombinant human sEH enzymatic activity assay | 0.34% of 91,000 active | inhibition, % at 2 µM; in the data active = inhibition above about 80%
CYP2C9 activ: CYP2C9 (human) activation; activation factor at 5 µM; 1.4% of 96,000 active; recombinant CYP2C9, luciferin-H conversion, luminescence; hits give high values; factor 1 = untreated enzyme, 0 = blocked;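 active = activation factor of 2 or more for CYP2C9 at a 5 µM dose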;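 also: 0 = sulfaphenazole-blocked wells and 1 = vehicle-only wells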
The depositor's hits bear a star; · = no result shown.

SMILES	CYP2C19 inh	CYP2C9 inh	sEH activator	CYP2C19 act	sEH inh	CYP2C9 activ
Cc1ccc(C)c(S(=O)(=O)NCC(=O)Nc2sc3c(c2C(N)=O)CCC(C)C3)c1 (stereo unspecified)	15	-1	14	0.8	-12	1
O=C(CSc1nnc(-c2ccncc2)n1Cc1ccco1)Nc1ccccc1Cl	97*	89*	1	0	-2	0.1
COCCn1nnnc1C(c1cc2ccc(C)cc2[nH]c1=O)N(Cc1ccco1)Cc1cccs1 (stereo unspecified)	47	70*	·	0.5	·	0.3
Cc1ccc(Oc2ncc(CN3CCOCC3)s2)cc1	79*	21	1	0.2	-2	0.8
COC(=O)c1ccc(CS(=O)(=O)c2ccc(C)cc2)cc1	32	58*	21	0.7	-24	0.4
CCC(C)(C)n1nnnc1C(c1ccc(O)c(OC)c1)N1CCN(c2nc3ccccc3s2)CC1 (stereo unspecified)	29	77*	·	0.7	·	0.2
Cc1ccc(OCCSc2cc(C)nc(N)n2)cc1	72*	25	·	0.3	·	0.8
O=C(Nc1ccc(O)cc1)C1CC=CCC1 (stereo unspecified)	-1	6	-11	1	10	0.9
CC1(C)CNC(=O)c2sc(N3CCCCC3)nc2C1	6	-1	-10	0.9	11	1
CCCCCn1c(SCCN2CCOCC2)nc2c1c(=O)[nH]c(=O)n2C	-4	35	-6	1	5	0.7
COC(=O)COc1cccc(NC(=O)c2cccs2)c1	32	28	19	0.7	-13	0.7
COc1ccc(OCCSc2nnc(-c3ccc(OC)cc3)n2N)cc1	38	32	11	0.6	-11	0.7
O=C(Nc1ccccc1)N(Cc1ccc2c(c1)OCO2)Cc1nc2ccccc2c(=O)[nH]1	15	60*	-7	0.8	10	0.4
Cc1cccc(C)c1NC(=O)Cn1nnc(-c2ccc(N3CCOCC3)cc2)n1	-10	33	11	1.1	-11	0.7
O=C(O)CCCNS(=O)(=O)c1cccc2nsnc12	-6	1	2	1.1	-3	1
C=CCNC(=S)NNC(=O)c1ccccc1	20	1	6	0.8	-2	1
O=C(NCC(=O)N(Cc1ccccc1)C(C(=O)NCC1CCCO1)c1ccccc1)c1cccs1 (stereo unspecified)	6	16	-3	0.9	5	0.8
CCOCCCN1CC(C(=O)NCCc2ccc(C)cc2)CC1=O (stereo unspecified)	-8	22	2	1.1	-4	0.8
CN(C)C(=O)c1cc(Cl)ccc1Sc1cc(Cl)ccc1Cl	97*	84*	14	0	-12	0.2
COC(=O)CCN(C)CCC(=O)OC	-8	-4	4	1.1	-5	1
COc1cccc(C(=O)C2CN(c3ccccc3)CC2c2ccc(Cl)cc2)c1 (stereo unspecified)	4	22	-2	1	2	0.8
C=CCOc1ccc(C2c3c(oc4ccccc4c3=O)C(=O)N2CCCN2CCOCC2)cc1 (stereo unspecified)	36	55*	-7	0.6	8	0.5
CCOCC(O)CS(=O)Cc1ccccc1 (stereo unspecified)	6	-5	1	0.9	-2	1.1
CCCn1c(CCNC(=O)c2cccs2)nc2ccccc21	·	·	-6	·	9	·
OCCN1CCOCCN(CCO)CCN(CCO)CC1	-12	-8	·	1.1	·	1.1
SMILES	CYP2C19 inh	CYP2C9 inh	sEH activator	CYP2C19 act	sEH inh	CYP2C9 activ
CC(Oc1ccc(Cl)cc1Cl)C(=O)NC1CCSC1=O (stereo unspecified)	93*	41	10	0.1	-13	0.6
CC(C)(C)c1ccc(-c2nc(C#N)c(NCc3ccncc3)o2)cc1	25	67*	-6	0.8	3	0.3
CCC(Sc1nc2sc(C(=O)OC)c(C)c2c(=O)n1N)C(=O)NCC1CCCO1 (stereo unspecified)	94*	93*	6	0.1	-6	0.1
O=C(NCCCN1CCOCC1)c1cc2ccccc2o1	25	7	-12	0.8	15	0.9
O=C(Cc1cccc2ccccc12)NNC(=O)c1cccs1	41	-2	4	0.6	-3	1
COC(=O)CSC1=C(C#N)C(c2ccc(F)cc2)CC(=O)N1 (stereo unspecified)	72*	90*	10	0.3	-8	0.1
COc1ccc(NC(=O)CSc2nnc(N)s2)cc1	1	10	-2	1	2	0.9
CCOc1ccc(NC(=O)CSc2nc3cccnc3n2CC)cc1	45	9	-21	0.6	20	0.9
Cc1cc(C)cc(NC(=O)c2ccc(Cn3nc(C)c(Cl)c3C)o2)c1	·	·	-15	·	19	·
